# Source: PubChem BioAssay (NCI)
# This is part of a sample that, as a whole, favours compounds with a hit. Of some 79,000 tested, about 15% had one in any assay. Unmarked numbers belong to inactive results. Activity calls are given as the source filed them. No stated cut-off is given here; in the data, active means growth inhibition above about 70%; inactive means the rest.
# Assay: NCI Yeast Anticancer Drug Screen. Data for the rad14 strain (AID 159);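 further: 0% = growth of vehicle-treated control cultures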
# Details: S. cerevisiae rad14 strain growth inhibition, active compounds read high
# Method: Growth inhibition of yeast strains with defined genetic alterations is measured as a screen for potential anti-cancer activity. Selected strains with alterations in DNA damage repair or cell cycle control were exposed to compounds and growth inhibition was measured relative to vehicle treated controls. The strain used in this assay is rad14
SMILES,growth inhibition (at 1.2 µM),growth inhibition (at 3.7 µM),growth inhibition (at 11.0 µM),growth inhibition (at 33.0 µM),growth inhibition (at 100.0 µM)
CC(=O)Oc1ccc2c(c1)Cc1cc(N3C(=O)C=CC3=O)ccc1-2,10%,25%,61%,98% (active),97% (active)
O=C(NNc1ccccc1)C(CCCCNS(=O)(=O)Cc1ccccc1)NS(=O)(=O)Cc1ccccc1 (stereo not given),0%,1%,3%,13%,18%
[N-]=[N+]=NC1(c2ccccc2)C(=O)Nc2ccccc2C1=O (stereo not given),-3%,-1%,8%,12%,21%
NC(=S)N1N=C2c3ccccc3CC[C@@H]2[C@@H]1c1ccccc1,-36%,-33%,-25%,2%,84% (active)
O=C(O)C(=Cc1ccc(-c2ccccc2)cc1)C(=O)O,5%,8%,17%,46%,90% (active)
CCCCN(CCC#N)c1ccc(/C=C/c2ccnc3ccccc23)cc1,-8%,-10%,-5%,-1%,56%
O=C1c2ccccc2-c2cc3ccccc3c(=O)n21,11%,20%,42%,66%,69%
Cc1c2cc[n+](CCO)cc2c(C)c2c1[nH]c1ccc(O)cc12,4%,9%,3%,19%,29%
